{"source": "the supplement of paper PMC8866396", "key": {"IL-6-GFP PC-9GR": {"test_system": "IL-6-GFP PC-9GR", "experiment": "cell viability (CCK-8 OD) relative to DMSO control (fraction of control); higher = more viable cells", "details": "compound concentration: 10 uM; treatment time: 48 h", "method_in_brief": "(§1)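 PC-9 and PC-9GR lung cancer cells carrying a lentiviral construct that overexpresses IL-6-GFP were seeded in 96-well plates at 3000 cells/well. Every compound in a purchased 510-compound library was applied at a final 10 μM for 48 h, and a parallel set of plates was kept for GFP imaging. Cell viability was read by CCK-8 absorbance, taking each well's optical density as a ratio to the vehicle control well. Two independent replicates were run.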"}, "IL-6-GFP PC-9": {"test_system": "IL-6-GFP PC-9", "experiment": "cell viability (CCK-8 OD) relative to DMSO control (fraction of control); higher = more viable cells", "details": "compound concentration: 10 uM; treatment time: 48 h", "method_in_brief": "as §1"}}, "note": "Structures can show the parent of a compound that is named as a salt. ± gives the standard deviation of the averaged measurements."}
{"smiles": "CC(=O)OC(C)OC(=O)C(C)c1ccc(-c2ccccc2)c(F)c1", "note": "(stereo unspecified) [Flurbiprofen Axetil]", "values": [{"measurement": "cell viability", "setting": "IL-6-GFP PC-9GR", "value": "1.17 ± 0.29"}, {"measurement": "cell viability", "setting": "IL-6-GFP PC-9", "value": "1.16 ± 0.038"}]}
{"smiles": "C=CC(=O)Nc1cc(Nc2nccc(-c3cn(C)c4ccccc34)n2)c(OC)cc1N(C)CCN(C)C.CS(=O)(=O)O", "note": "[Osimertinib mesylate]", "values": [{"measurement": "cell viability", "setting": "IL-6-GFP PC-9GR", "value": "0.206 ± 0.046"}, {"measurement": "cell viability", "setting": "IL-6-GFP PC-9", "value": "0.298 ± 0.12"}]}
{"smiles": "COc1c2occc2c(OC)c2c(=O)cc(C)oc12", "note": "[Khellin]", "values": [{"measurement": "cell viability", "setting": "IL-6-GFP PC-9GR", "value": "0.831 ± 0.16"}, {"measurement": "cell viability", "setting": "IL-6-GFP PC-9", "value": "0.888 ± 0.17"}]}
{"smiles": "CCCCC(=O)OC1(C(=O)CO)C(C)CC2C3CCC4=CC(=O)C=CC4(C)C3(F)C(O)CC21C", "note": "(stereo unspecified) [Betamethasone Valerate]", "values": [{"measurement": "cell viability", "setting": "IL-6-GFP PC-9GR", "value": "1.11 ± 0.14"}, {"measurement": "cell viability", "setting": "IL-6-GFP PC-9", "value": "0.804 ± 0.026"}]}
{"smiles": "CN1CCC(=C2c3ccccc3CCc3sccc32)CC1.O=C(O)CC(O)C(=O)O", "note": "[Pizotifen Malate]", "values": [{"measurement": "cell viability", "setting": "IL-6-GFP PC-9GR", "value": "1.41 ± 0.064"}, {"measurement": "cell viability", "setting": "IL-6-GFP PC-9", "value": "1.22 ± 0.16"}]}
{"smiles": "CN1CCC(=C2c3ccccc3C=Cc3ccccc32)CC1.Cl", "note": "[Cyproheptadine hydrochloride]", "values": [{"measurement": "cell viability", "setting": "IL-6-GFP PC-9GR", "value": "0.784 ± 0.082"}, {"measurement": "cell viability", "setting": "IL-6-GFP PC-9", "value": "1.07 ± 0.17"}]}
{"smiles": "Nc1ccn(C2OC(CO)C(O)C2O)c(=O)n1", "note": "(stereo unspecified) [Cytarabine]", "values": [{"measurement": "cell viability", "setting": "IL-6-GFP PC-9GR", "value": "0.816 ± 0.077"}, {"measurement": "cell viability", "setting": "IL-6-GFP PC-9", "value": "0.7893 ± 0.0033"}]}
{"smiles": "C#Cc1cccc(Nc2ncnc3cc(OCCOC)c(OCCOC)cc23)c1.Cl", "note": "[Erlotinib HCl (OSI-744)]", "values": [{"measurement": "cell viability", "setting": "IL-6-GFP PC-9GR", "value": "0.817 ± 0.21"}, {"measurement": "cell viability", "setting": "IL-6-GFP PC-9", "value": "0.388 ± 0.33"}]}
{"smiles": "CCC1(O)C(=O)OCc2c1cc1n(c2=O)Cc2cc3c(CN(C)C)c(O)ccc3nc2-1", "note": "(stereo unspecified) [Topotecan]", "values": [{"measurement": "cell viability", "setting": "IL-6-GFP PC-9GR", "value": "0.333 ± 0.19"}, {"measurement": "cell viability", "setting": "IL-6-GFP PC-9", "value": "0.3428 ± 0.0013"}]}
{"smiles": "COc1cc2nccc(Oc3ccc(NC(=O)NC4CC4)c(Cl)c3)c2cc1C(N)=O.CS(=O)(=O)O", "note": "[lenvatinib Mesylate]", "values": [{"measurement": "cell viability", "setting": "IL-6-GFP PC-9GR", "value": "1.15 ± 0.17"}, {"measurement": "cell viability", "setting": "IL-6-GFP PC-9", "value": "0.265 ± 0.16"}]}
{"smiles": "COc1nc2ccc(Br)cc2cc1C(c1ccccc1)C(O)(CCN(C)C)c1cccc2ccccc12", "note": "(stereo unspecified) [Bedaquiline]", "values": [{"measurement": "cell viability", "setting": "IL-6-GFP PC-9GR", "value": "0.849 ± 0.0096"}, {"measurement": "cell viability", "setting": "IL-6-GFP PC-9", "value": "0.85 ± 0.17"}]}
{"smiles": "CC(=O)O.CCNC(=O)C1CCCN1C(=O)C(CCCNC(=N)N)NC(=O)C(CC(C)C)NC(=O)C(CC(C)C)NC(=O)C(Cc1ccc(O)cc1)NC(=O)C(CO)NC(=O)C(Cc1c[nH]c2ccccc12)NC(=O)C(Cc1c[nH]cn1)NC(=O)C1CCC(=O)N1", "note": "(stereo unspecified) [Leuprolide Acetate]", "values": [{"measurement": "cell viability", "setting": "IL-6-GFP PC-9GR", "value": "1.16 ± 0.31"}, {"measurement": "cell viability", "setting": "IL-6-GFP PC-9", "value": "1.28 ± 0.073"}]}
{"smiles": "CC(C)CC(NC(=O)CNC(=O)c1cc(Cl)ccc1Cl)B1OC(=O)CC(CC(=O)O)(C(=O)O)O1", "note": "(stereo unspecified) [Ixazomib Citrate (MLN9708)]", "values": [{"measurement": "cell viability", "setting": "IL-6-GFP PC-9GR", "value": "0.316 ± 0.3"}, {"measurement": "cell viability", "setting": "IL-6-GFP PC-9", "value": "0.339 ± 0.12"}]}
{"smiles": "COc1ccc(-c2ccc3cc(C(=O)O)ccc3c2)cc1C12CC3CC(CC(C3)C1)C2", "note": "[Adapalene]", "values": [{"measurement": "cell viability", "setting": "IL-6-GFP PC-9GR", "value": "1.15 ± 0.15"}, {"measurement": "cell viability", "setting": "IL-6-GFP PC-9", "value": "0.765 ± 0.3"}]}
{"smiles": "O=C(/C=C/c1cccc(S(=O)(=O)Nc2ccccc2)c1)NO", "note": "[Belinostat (PXD101)]", "values": [{"measurement": "cell viability", "setting": "IL-6-GFP PC-9GR", "value": "0.374 ± 0.026"}, {"measurement": "cell viability", "setting": "IL-6-GFP PC-9", "value": "0.262 ± 0.075"}]}
{"smiles": "O=NN(CCCl)C(=O)NCCCl", "note": "[Carmustine]", "values": [{"measurement": "cell viability", "setting": "IL-6-GFP PC-9GR", "value": "1.21 ± 0.32"}, {"measurement": "cell viability", "setting": "IL-6-GFP PC-9", "value": "1.26 ± 0.063"}]}
{"smiles": "CC(Nc1ncnc2[nH]cnc12)c1cc2cccc(Cl)c2c(=O)n1-c1ccccc1", "note": "(stereo unspecified) [Duvelisib (IPI-145, INK1197)]", "values": [{"measurement": "cell viability", "setting": "IL-6-GFP PC-9GR", "value": "1.42 ± 0.39"}, {"measurement": "cell viability", "setting": "IL-6-GFP PC-9", "value": "1.1 ± 0.12"}]}
{"smiles": "Cc1nc(NC(=O)N2CCCC2C(N)=O)sc1-c1ccnc(C(C)(C)C(F)(F)F)c1", "note": "(stereo unspecified) [Alpelisib (BYL719)]", "values": [{"measurement": "cell viability", "setting": "IL-6-GFP PC-9GR", "value": "0.983 ± 0.067"}, {"measurement": "cell viability", "setting": "IL-6-GFP PC-9", "value": "0.934 ± 0.11"}]}
{"smiles": "O=C(O)c1cc(O)c(O)c(O)c1", "note": "[Gallic acid]", "values": [{"measurement": "cell viability", "setting": "IL-6-GFP PC-9GR", "value": "0.792 ± 0.22"}, {"measurement": "cell viability", "setting": "IL-6-GFP PC-9", "value": "0.369 ± 0.14"}]}
{"smiles": "Cn1cc(C2=C(c3cccc(N)c3)C(=O)NC2=O)c2ccccc21", "values": [{"measurement": "cell viability", "setting": "IL-6-GFP PC-9GR", "value": "0.303 ± 0.31"}, {"measurement": "cell viability", "setting": "IL-6-GFP PC-9", "value": "0.677 ± 0.15"}]}
{"smiles": "S=P(N1CC1)(N1CC1)N1CC1", "note": "[Thiotepa]", "values": [{"measurement": "cell viability", "setting": "IL-6-GFP PC-9GR", "value": "1.02 ± 0.074"}, {"measurement": "cell viability", "setting": "IL-6-GFP PC-9", "value": "0.977 ± 0.074"}]}
{"smiles": "Cc1ccc(Nc2c(F)cccc2Cl)c(CC(=O)O)c1", "note": "[Lumiracoxib]", "values": [{"measurement": "cell viability", "setting": "IL-6-GFP PC-9GR", "value": "0.626 ± 0.15"}, {"measurement": "cell viability", "setting": "IL-6-GFP PC-9", "value": "0.853 ± 0.29"}]}
{"smiles": "Cc1nc(-c2ccc(OCC(C)C)c(C#N)c2)sc1C(=O)O", "note": "[Febuxostat]", "values": [{"measurement": "cell viability", "setting": "IL-6-GFP PC-9GR", "value": "1.38 ± 0.24"}, {"measurement": "cell viability", "setting": "IL-6-GFP PC-9", "value": "1.12 ± 0.27"}]}
{"smiles": "CC(=O)OC1(C(C)=O)CCC2C3CC(C)C4=CC(=O)C=CC4(C)C3(F)C(O)CC21C", "note": "(stereo unspecified) [Fluorometholone Acetate]", "values": [{"measurement": "cell viability", "setting": "IL-6-GFP PC-9GR", "value": "0.701 ± 0.05"}, {"measurement": "cell viability", "setting": "IL-6-GFP PC-9", "value": "0.947 ± 0.087"}]}
{"smiles": "O=C(O)C1CSCN1", "note": "(stereo unspecified) [Timonacic]", "values": [{"measurement": "cell viability", "setting": "IL-6-GFP PC-9GR", "value": "1.19 ± 0.24"}, {"measurement": "cell viability", "setting": "IL-6-GFP PC-9", "value": "1.01 ± 0.15"}]}
{"smiles": "Cc1coc2c1C(=O)C(=O)c1c-2ccc2c(C)cccc12", "note": "[Tanshinone I]", "values": [{"measurement": "cell viability", "setting": "IL-6-GFP PC-9GR", "value": "1.32 ± 0.097"}, {"measurement": "cell viability", "setting": "IL-6-GFP PC-9", "value": "1.51 ± 0.29"}]}
{"smiles": "Cl.Cl.Cl.Cl.Cl.Cl.Cl.Cl.c1cc(CN2CCCNCCNCCCNCC2)ccc1CN1CCCNCCNCCCNCC1", "note": "[Plerixafor 8HCl (AMD3100 8HCl)]", "values": [{"measurement": "cell viability", "setting": "IL-6-GFP PC-9GR", "value": "1.04 ± 0.12"}, {"measurement": "cell viability", "setting": "IL-6-GFP PC-9", "value": "1.13 ± 0.1"}]}
{"smiles": "CC(C)(C)c1nc(-c2cccc(NS(=O)(=O)c3c(F)cccc3F)c2F)c(-c2ccnc(N)n2)s1", "values": [{"measurement": "cell viability", "setting": "IL-6-GFP PC-9GR", "value": "1.14 ± 0.12"}, {"measurement": "cell viability", "setting": "IL-6-GFP PC-9", "value": "0.77 ± 0.035"}]}
